A selection: hits, their analogues and other compounds. The true share with any hit is near 10%.
3T3 cytotox: NIH 3T3 cell cytotoxicity; NIH 3T3 viability, CellTiter-Glo ATP luminescence, 48-72 h; Potency, µM (series often up to 96.7 µM), without a hit: at the highest dose activity change, negative = cytotoxicity, actives largely listed as inhibitors; hit rate 4.3% among 94,000; further: nearly all actives have a fitted effect of over 55% in size
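Cells were seeded at 400 per well, treated with pin-transferred compound, and kept 48 or 72 hr at 37 °C before CellTiter-Glo addition and luminescence imaging of cellular ATP.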
HEK293 tox: cytotoxic compounds in HEK 293 cells | HEK 293 viability, ATP luminescence (CellTiter-Glo), 48-72 h | Potency, µM (highest dose often 115 µM), inactives show at the top dose activity change, negative = cytotoxicity, hits mostly inhibitors | AID 1345083 | hit rate 6.6% among 94,000; further: nearly all actives have a fitted effect of over 60% in size
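250 HEK 293 cells/well; compound by pintool; incubated 48 or 72 hr at 37 degree Celsius; CellTiter-Glo added, 10 min RT, luminescence imaged.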
hNpr1 antagonist: antagonists of human natriuretic peptide receptor Npr1 | AID 1347048 | P16066 | Potency, µM (highest dose often 46.3 µM), without a hit: top-dose activity change, negative = inhibition, most hits filed as inhibitors | HEK293 hNpr1 GloSensor cGMP, ANP-stimulated luminescence | hit rate 1.6% among 76,000; calls by dose curve; further: nearly all actives have a fitted effect of over 60% in size
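HEK293 cells stably expressing human Npr1 and cGMP GloSensor pGS-40F, loaded 2 h with 2% GloSensor reagent, given compound 30 min at room temperature. Luminescence read before and 20 min after 0.1 nM hNppA.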
GPT2 inh: blocks human glutamate pyruvate transaminase 2. Q8TD30. Recombinant GPT2, coupled pyruvate oxidase/HRP Amplex Red fluorescence. Potency, µM (series often up to 57.7 µM), without a hit: top-dose activity change, negative = inhibition, hits mostly inhibitors. hit rate 0.25% among 100,000; further: nearly all actives have a fitted effect of over 60% in size
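Inhibition is scored from Amplex Red fluorescence generated when pyruvate oxidase and HRP act on pyruvate released by GPT2. Reactions contain 10ng/uL enzyme, 250uM a-KG and 2mM L-alanine and run 30 min at room temperature.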
FLuc inh: blocks purified firefly luciferase enzyme activity; Potency, µM (doses to about 115 µM), actives largely listed as inhibitors; AID 1347043; hit rate 2.5% among 76,000; purified P. pyralis luciferase, luminescence, biochemical; P08659; further: nearly all actives have a fitted effect of over 65% in size
Target sequence (P08659 whole entry, looked up): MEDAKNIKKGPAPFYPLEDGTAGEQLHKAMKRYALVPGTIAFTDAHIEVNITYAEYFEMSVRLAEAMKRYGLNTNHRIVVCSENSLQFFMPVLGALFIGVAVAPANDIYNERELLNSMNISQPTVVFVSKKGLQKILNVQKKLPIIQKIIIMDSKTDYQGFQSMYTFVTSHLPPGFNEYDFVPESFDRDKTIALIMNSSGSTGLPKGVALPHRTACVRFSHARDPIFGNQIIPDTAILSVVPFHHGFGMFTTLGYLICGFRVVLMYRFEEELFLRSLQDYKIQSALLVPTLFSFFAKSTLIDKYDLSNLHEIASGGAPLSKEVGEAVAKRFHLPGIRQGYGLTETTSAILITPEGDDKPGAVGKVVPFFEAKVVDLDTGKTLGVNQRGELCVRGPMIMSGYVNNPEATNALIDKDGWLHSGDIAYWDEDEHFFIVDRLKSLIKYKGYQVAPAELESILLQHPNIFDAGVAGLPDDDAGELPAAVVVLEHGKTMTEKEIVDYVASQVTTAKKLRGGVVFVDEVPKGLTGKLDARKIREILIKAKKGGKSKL
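Cell-free enzyme assay, 10nM P. pyralis luciferase, luciferin and ATP each at 10uM. Inhibition profiled over a 6-point titration, read as luminescence.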
An asterisk follows results filed as active; i = inactive; ? = inconclusive; · = no result shown; [ ] = another dose, or the depositor's remark. Unless noted, the call rests on the fitted dose curve; in most records, active means well fitted curve in the direction sought with a large enough effect; inconclusive means small, poorly fitted or top-dose-only effect, or another doubt; inactive means no such curve, though single readings can be large; an effect the other way counts as inactive or inconclusive. On the % scale 0 is the no-effect control and ±100 the full control effect; potency means the concentration at half of the fitted maximal effect.

SMILES | 3T3 cytotox | HEK293 tox | hNpr1 antagonist | GPT2 inh | FLuc inh
COc1cccc(-c2cc(C3CCN(C(=O)Nc4ccccc4C(F)(F)F)CC3)[nH]n2)c1 | 31.6µM* | 22.4µM* | -6.5% | i | i
O=C(NC1CCN(c2ccnc3ccnn23)C1)c1ccc(Cl)cc1 (centres undefined) | ? | 10µM* | · | i | ·
CN(Cc1ccccc1)C(=O)C1CCCN(Cc2cccc(-c3ccsc3)c2)C1 (centres undefined) | ? | 39.8µM* | · | · | ·
COCc1ccc2c(c1)c(OC(C)(C)C(=O)N1CCOCC1)nn2Cc1cccnc1 | 31.6µM* | -9.5%[172 µM] | 2.1%[70.6 µM] | 2.0%[88.5 µM] | i
CN1c2cc(C(=O)Nc3ccc(F)c(Cl)c3)ccc2C(=O)N2CCCCCC21 (centres undefined) | -23.8% | ? | -9.9% | i | ?
COc1ccccc1N1CCCc2ncc(C(=O)NCCOc3ccccc3)cc21 | 89.1µM* | 100µM* | -4.1%[70.6 µM] | -5.3%[88.5 µM] | i
Cc1cc(C)cc(-c2ccc(CN3CCCC3C(=O)NCC(F)(F)F)cc2)c1 (centres undefined) | ? | ? | · | i | ·
CN(C)C(=O)CO[C@H]1COCCN(Cc2ccccn2)C1 | 3.7%[138 µM] | i | 2.6%[70.6 µM] | 0.8%[88.5 µM] | i
O=C(NC1CCN(Cc2cccc(-c3ccc(F)c(F)c3)c2)CC1)c1ccccc1F | ? | 79.4µM* | · | -1.8% | ·
COc1cccc(CN2CCOC3CCN(Cc4ccccc4O)CC3C2=O)c1 (centres undefined) | -12.4%[138 µM] | ? | -3.7%[70.6 µM] | -8.2%[88.5 µM] | i
Cc1cccc(S(=O)(=O)N2CCCC(Cn3c(C)nc4cccnc43)C2)c1 (centres undefined) | ? | ? | -25.4% | -2.7% | i
O=C(NCc1ccc(Cl)cc1)[C@@H]1Cc2nc[nH]c2CN1Cc1ccc(Cl)cc1 | 44.7µM* | 31.6µM* | ? | 1.2%[88.5 µM] | i
Cc1cccc(C(=O)N2CCC(Cc3nc(C(C)C)no3)CC2)c1 | ? | ? | -23.2% | i | i
CCCN(C)c1nccnc1OC1CCN(C(=O)c2c(F)cccc2F)C1 (centres undefined) | ? | ? | -4.0% | i | ?
Cc1ccc(NC(=O)N2CCc3c(C(=O)NCc4ccncc4)cccc32)cc1 | -26.4% | 31.6µM* | 12.6µM* | i | 0.562µM*
CN1c2cc(C(=O)Nc3cccc(Br)c3)ccc2C(=O)N2CCCCC21 (centres undefined) | ? | 35.5µM* | 0.0% | 3.7% | ?
CC1Oc2ccc(NC(=O)c3ccc(Cl)cc3)cc2CN(Cc2cc(F)cc(F)c2)C1=O (centres undefined) | ? | 20µM* | -23.1% | i | i
COc1ccc(-c2cc(C(=O)NC3CCNCC3)c3c(C)nn(-c4ccccc4)c3n2)cc1 | 7.08µM* | 25.1µM* | · | i | ·
Clc1ccc(CNC2(Cc3cc(COc4ccccc4)on3)COC2)cc1 | ? | 79.4µM* | -20.8%[70.6 µM] | ? | i
CC(c1cccs1)N(C)Cc1ccc(F)cc1 (centres undefined) | -15.6%[138 µM] | -1.8%[172 µM] | 0.0%[70.6 µM] | 2.8%[88.5 µM] | i
COCCNC(=O)C1CCCN(Cc2cccc(-c3ccsc3)c2)C1 (centres undefined) | ? | -26.6% | · | · | ·
O=C(c1cccc(Cl)c1)N1CCN(c2cc(-c3ccccc3)[nH]n2)CC1 | ? | 44.7µM* | -22.1% | i | i
O=C(CNC(=O)c1ccc(-c2cnc3ccccc3c2)cc1)NCCC1CCCCC1 | -27.8% | -8.3% | · | i | ·
C[S+](=O)([O-])CCn1ncc2cc(OCc3cccc(-c4ccoc4)c3)ccc21 | ? | 70.8µM* | ? | -14.1%[88.5 µM] | ?
Cc1ccc(C2Cn3nnc(C(=O)N4CCC(C(=O)NC5CCCCCCC5)CC4)c3CO2)cc1 (centres undefined) | -14.5% | ? | -2.0% | -11.6% | ?
SMILES | 3T3 cytotox | HEK293 tox | hNpr1 antagonist | GPT2 inh | FLuc inh
COc1ccc(-n2nc(C)c([C@@H]3C=C[C@@H](NC(=O)NC4CCCCC4)C3)c2C)cc1 | ? | ? | 22.4µM* | -1.9%[88.5 µM] | ?
Cc1nc(CCC(=O)NCc2ccc3[nH]c(-c4ccccc4F)c(C)c3c2)n[nH]1 | ? | ? | -1.1% | i | 15.8µM*
COc1cccc(NC(=O)Cn2c(C)cc3nc4n(c(=O)c32)CCCC4)c1 | 4.6% | 8.6% | -15.0% | i | i
Cc1ccc(-c2cccc(CN3CCCC3C(=O)N3CCCCC3)c2)cc1Cl (centres undefined) | 31.6µM* | 31.6µM* | · | · | ·
COc1cccc(CNC(=O)Cn2c(N3CCc4ccccc4C3)nc(C)cc2=O)c1 | -43.9% | 44.7µM* | -4.4% | i | i
O=C(CCc1cc(Cl)no1)N1CCCC(Cc2nncn2Cc2ccccc2)C1 (centres undefined) | -15.9% | -18.4% | -0.5% | 1.8% | i
O=C(NCc1ccc(Cl)cc1)c1ccc2nnc(C3CCCC3)n2c1 | 31.6µM* | ? | · | -39.7% | ·
O=C(Cc1ccccc1)N1CCC2(CC1)COc1ccccc1[S+](=O)([O-])N2 | 0.1% | -9.4% | · | i | ·
Cn1nc(C2CCCN2)c2c(C(=O)N3CCC(F)CC3)cc(C3CC3)nc21 (centres undefined) | 2.1% | i | · | i | ·
COc1ccccc1-c1ccc2ncc(Nc3ccnc(N4CCOCC4)c3)n2n1 | ? | ? | -23.9%[70.6 µM] | i | i
COCc1ccc2c(c1)c(OC(C)(C)C(=O)N1CCOCC1)nn2Cc1cccc(OC)c1 | 3.98µM* | -29.3% | 4.5% | 1.0% | i
CCN1CCN(c2ccc(Nc3cc(N(C)C(=O)Nc4c(Cl)c(OC)cc(OC)c4Cl)ncn3)cc2)CC1 | · | · | · | 8.91µM* | ·
O=C(CN1C(=O)NC(c2ccc(Cl)cc2)C2=C1COC2=O)NCCc1ccc(Cl)cc1 (centres undefined) | ? | 44.7µM* | -25.6% | ? | i
O=c1ncn(CC2CC2)c2ccc(-c3ccc(F)cc3F)nc12 | 100µM* | -41.8%[172 µM] | -0.1%[70.6 µM] | -9.2%[88.5 µM] | i
COc1cc(-c2ccc(-c3nc(CC(C)C)no3)cn2)cc(OC)c1OC | ? | ? | 0.8% | 3.7% | i
O=C(Cc1ccsc1)N1CCC(n2cc(-c3nc(-c4ccccc4)no3)nn2)CC1 | ? | ? | -27.1% | i | i
O=C(NCCC1CCCCC1)C1CCCN(Cc2cccc(-c3ccsc3)c2)C1 (centres undefined) | ? | 44.7µM* | · | · | ·
O=C(c1ccc(Cl)cc1)N1CCN(c2cc(-c3ccc(F)cc3)[nH]n2)CC1 | 35.5µM* | ? | ? | -0.7% | i
C#CCNC(=O)[C@@H]1Cc2cn(Cc3c(C)noc3C)c3cccc(c23)[C@H](CC(C)C)N1 | 50.1µM* | 39.8µM* | -28.7%[70.6 µM] | ? | i

Source: PubChem (National Center for Advancing Translational Sciences (NCATS))
